# rCAG RNA binder = binds r(CAG) RNA repeats; r(CAG) RNA repeat, TO-PRO-1 dye displacement fluorescence; inhibition, % at 3 µM; 370,000 compounds, 1.3% hits; AID 651821;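 active = inhibition above the plate cutoff, the mean of all test compounds on that plate plus 3 SD, cut at about 35% in these data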;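 note: 0% = DMSO alone and 100% = 100 µM mitoxantrone as full dye displacement; higher means more dye released from RNA so lower well fluorescence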
# DSG3 Ab inh = human desmoglein-3 autoantibody binding inhibition | P32926 | DSG3-coupled beads, scFv-anti-DSG3-GFP binding, flow cytometry; hits give low values | binding (percent of control), % at 10 µM | 310,000 compounds, 0.48% hits | AID 588358;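 active = binding more than 3 SD below its plate's average and above zero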;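 note: hits lower antibody fragment binding to DSG3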
# MPTP block = permeability transition pore inhibition; isolated mouse mitochondria, Ca2+ swelling absorbance, 30 min; inhibition, % at 10 µM; 360,000 compounds, 1.4% hits; AID 602449;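 active = inhibition of 50% or more, scaled per plate between neutral and stimulator controls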;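 note: 0% = DMSO wells given calcium and 100% = 1 mM EGTA wells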
# ADAM17 inh = inhibitors of human ADAM17 | P78536 | recombinant ADAM17, EDANS/DABCYL FRET peptide cleavage | inhibition, % at 6.95 µM | 370,000 compounds, 0.83% hits;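 active = inhibition above the mean of compounds lying between control limits plus 3 SD, set per campaign, cut at about 8.5% in these data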;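 note: 0% = DMSO-only wells as the low control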
# KLK7 zymogen act = activates the human kallikrein-7 zymogen; P49862; purified proKLK7, EDANS-DABCYL substrate fluorescence; 100% is mature enzyme control, 0% vehicle; activation, % at 7 µM; 370,000 compounds, 0.9% hits; AID 652039;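 active = activation above the mean of all tested compounds plus 3 SD, computed per campaign excluding outliers beyond control limits, cut at about 13% in these data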
# ADAM10 inh = inhibitors of human ADAM10; O14672; recombinant ADAM10, EDANS/DABCYL FRET peptide cleavage, 3 h; inhibition, % at 7 µM; 370,000 compounds, 0.62% hits; AID 720582;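 active = inhibition above a per-campaign cutoff equal to the mean of compounds falling between control-based bounds plus 3 SD, cut at about 20% in these data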;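 note: 0% = DMSO wells while the 100% control is not disclosed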
# ADAM10 counter = ADAM10 inhibition, counter-screen for ADAM17 exosite hits; 2,900 compounds, 47% hits; recombinant ADAM10, EDANS/DABCYL FRET peptide cleavage, 3 h; AID 743256; inhibition, % at 6.95 µM; shares compounds with ADAM17 inh;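 active = mean inhibition over the triplicate runs exceeds the activity threshold set in the earlier primary screen, cut at about 20% in these data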;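 note: 0% = DMSO wells and 100% = marimastat wells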
# ADAM17 confirm = human ADAM17 inhibition, confirmation; recombinant ADAM17, EDANS/DABCYL QFRET peptide cleavage; 2,900 compounds, 65% hits; shares compounds with ADAM17 inh; inhibition, % at 6.95 µM;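 active = mean inhibition across replicates above the hit cutoff set in the primary screen, cut at about 8.5% in these data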;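 note: 0% = DMSO wells and 100% = marimastat wells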
# An asterisk follows results filed as active; . = no result given. In the library only some 4.7% were active in any assay of this set; here they are far more common.
SMILES,rCAG RNA binder,DSG3 Ab inh,MPTP block,ADAM17 inh,KLK7 zymogen act,ADAM10 inh,ADAM10 counter,ADAM17 confirm
CCc1cc(C(=O)OC)c(NC(=O)C2CC(=O)NN2Cc2ccccc2)s1 (stereo not given),-2,101,-1,9.3*,1,5,15,15*
C=C1[C@@H]2CC[C@H]3[C@]4(C)[C@@H](O)CC[C@@](C)(C(=O)OC)[C@H]4C[C@H](O)[C@]3(C2)[C@H]1O,0,.,.,-3,1,-5,.,.
COC(=O)c1ccc(CNC(=O)/C=C/[C@H]2O[C@@H](n3cc(C)c(=O)[nH]c3=O)C[C@@H]2O)cc1,0,.,1,3,0,3,.,.
COc1ccc(NC(=O)N(C)C[C@H]2Oc3c(NS(=O)(=O)c4cccs4)cccc3C(=O)N([C@@H](C)CO)C[C@@H]2C)cc1,11,106,0,-3,0,2,.,.
O=C(CSc1ncn[nH]1)Nc1ccc2c(c1)CCC2,1,101,1,8.8*,0,11,10,4
COc1ccc(CN(C)C(=O)c2cc(-c3ccccc3)nc3ccc(C)cc23)c(OC)c1,2,103,0,12*,1,14,3,5
Nc1[nH]c(C(=O)c2ccc(Br)cc2)c(-c2ccc(Br)cc2)c1C(=O)NCc1ccc(-c2ccccc2)cc1,16,.,.,0,1,-7,.,.
COc1cccc(NC(=O)CSc2nncn2N)c1,2,.,-4,9.7*,1,11,9,9
C=CC[C@@H](CC(=O)N(CCO)Cc1ccccc1)C(=O)N[C@H](COC(=O)[C@@H](CC=C)CC(=O)OC(C)(C)C)Cc1ccccc1,2,90,1,18*,0,28*,39*,18*
COCC(=O)Nc1nc(-c2ccc(-c3ccccc3)cc2)cs1,13,101,10,-13,0,-31,.,.
CCOC(=O)c1c(C)[nH]c(C)c1C(=O)CSc1nc2ccccc2c(=O)n1-c1ccc(F)cc1,3,101,0,10*,-1,19,22*,15*
COC(=O)N/N=C/c1cc([N+](=O)[O-])cc(Br)c1O,8,96,0,11*,0,18,6,4
CCc1ccc(/C=N/NC(=O)c2cc(-c3ccccc3OC)nc3ccccc23)s1,16,.,2,9.2*,-32,8,-30,5
Cc1noc(NS(=O)(=O)c2ccc(NC(=O)CSc3n[nH]c(-c4ccccc4)n3)cc2)c1C,34,93,-2,-4,0,3,.,.
Cc1cc(NC(=O)CSCC(=O)N(c2cccc(Cl)c2)C(C(=O)NC2CCCCC2)c2ccc(O)c(O)c2)no1 (stereo not given),2,99,2,9.5*,0,8,-2,5
COC(=O)C1CN(Cc2ccc(F)cc2)CCS(=O)(=O)N1Cc1ccccc1 (stereo not given),3,.,.,6,-1,10,.,.
CC(C)N(Cc1ccccc1)C(=O)COC(=O)CCC(=O)c1ccc(F)cc1,-3,106,-1,0,0,-1,.,.
Fc1ccc(C2=Nc3cccc4cccc(c34)N2)cc1,5,78,7,-1,0,-1,.,.
Cc1cc([N+](=O)[O-])nn1CCCC(=O)Nc1ccc2c(c1)OCO2,-3,.,1,-4,0,-9,.,.
O=C(/C=C/c1cccs1)Nc1ccc(N2CCOCC2)c(S(=O)(=O)Nc2ccccc2Cl)c1,21,97,4,11*,-4,20,2,6
CCCCCCn1c(=O)n2n(c1=O)[C@@H]1CN(S(=O)(=O)c3ccc(C)cc3)C[C@]1(O)[C@@H](OC(=O)NCc1ccc(OC)c(OC)c1)C2,2,110,-1,9.8*,0,17,23*,14*
O=C(N/N=C/c1cccnc1)c1ccc([N+](=O)[O-])cc1,5,103,-4,8.9*,0,14,12,9.0*

# High-throughput results: PubChem BioAssay, several laboratories
